Screening results from PubChem BioAssay.
Hits are enriched below; roughly 3.5% of the tested compounds scored in any of these assays.
FBW7 act = FBW7 E3 ligase activators, primary screen, biochemical, AlphaScreen, human; AlphaScreen FBW7–phospho-cyclin E peptide binding, activator screen; normalized activity (activation), % at 26.1 µM; F-box/WD repeat-containing protein 7 (Homo sapiens), Q969H0; 650,000 tested, 0.13% active; in the data active = normalized activity above about 1.9%;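 note: purified mutant Fbw7 with reduced substrate affinity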
GPR151 activ = activators of human GPR151, primary screen, cell-based, PathHunter beta-arrestin, luminescence; G-protein coupled receptor 151 (Homo sapiens), Q8TDV0; PathHunter beta-arrestin GPR151 cells; activation, % at 11.2 µM; 650,000 tested, 1% active; AID 1508602, 2020; in the data active = activation above about 4.9%;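 note: 0% = median of compound wells and 100% = cells with positive control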
MITF primary = MITF inhibitors, primary screen, biochemical, AlphaScreen, human | inhibition, % at 2.6 µM | Microphthalmia-associated transcription factor (Homo sapiens), O75030 | AlphaScreen MITF homodimerization, bead proximity signal | 650,000 tested, 0.91% active; in the data active = inhibition above about 50%;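 note: 0% = vehicle wells with protein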
Target sequence (O75030 whole entry, looked up): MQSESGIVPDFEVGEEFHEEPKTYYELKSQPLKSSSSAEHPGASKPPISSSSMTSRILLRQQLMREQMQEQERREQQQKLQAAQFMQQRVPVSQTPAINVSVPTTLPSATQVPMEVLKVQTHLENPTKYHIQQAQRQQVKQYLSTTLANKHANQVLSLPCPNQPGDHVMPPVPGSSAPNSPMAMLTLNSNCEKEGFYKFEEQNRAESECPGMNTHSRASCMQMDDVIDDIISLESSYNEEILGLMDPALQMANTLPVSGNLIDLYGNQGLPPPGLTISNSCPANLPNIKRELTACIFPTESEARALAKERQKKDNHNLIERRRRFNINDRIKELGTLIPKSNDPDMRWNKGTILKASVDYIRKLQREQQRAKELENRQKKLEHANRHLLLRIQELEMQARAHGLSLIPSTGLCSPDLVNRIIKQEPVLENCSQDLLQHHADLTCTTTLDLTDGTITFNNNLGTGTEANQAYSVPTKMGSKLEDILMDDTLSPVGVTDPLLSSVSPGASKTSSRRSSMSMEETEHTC
TEAD-YAP inh = TEAD-YAP interaction inhibition, primary screen, TEAD-YAP interaction inhibitor project, luminescence, HEK-TIYL cells | TEAD-Gal4/YAP UAS-luciferase luminescence | inhibition, % at 9.12 µM | 640,000 tested, 1.4% active | AID 1259422, 2018; in the data active = inhibition above about 32%;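 note: 0% = median of test compound wells and 100% = reference inhibitor wells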
MITF confirm = MITF inhibitors, retest of hits, confirmation, biochemical, AlphaScreen, triplicate | shares compounds with MITF primary | AlphaScreen MITF homodimerization, biotin/His-MITF beads | inhibition, % at 2.6 µM | 4,700 tested, 16% active | AID 1259372, 2018;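 active = inhibition above a cutoff derived from the DMSO control wells, cut at about 28% in these data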;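 note: 0% = MITF dimer wells with DMSO only; inhibitors lower the bead chemiluminescence by keeping MITF from dimerizing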
AlphaScreen DR = AlphaScreen optical interference compounds, dose response, counter-screen, biochemical, HTS. shares compounds with MITF primary. AlphaScreen optical interference counterscreen, cell-free. IC50, µM. 480 tested, 6% active; call rule not given here
AlphaScreen intf2 = AlphaScreen optical interference compounds, counter-screen for MITF inhibitor project, biochemical, triplicate; shares compounds with MITF primary; LysRS AlphaScreen counterscreen, signal interference; inhibition, % at 2.6 µM; 4,700 tested, 7.6% active;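 active = inhibition above a cutoff derived from the DMSO control wells, cut at about 30% in these data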
Numbers without * were called inactive; x = not tested or not shown.

SMILES | FBW7 act | GPR151 activ | MITF primary | TEAD-YAP inh | MITF confirm | AlphaScreen intf2 | others
COC(=O)c1ccccc1NC(=O)c1sc2ncnc(N3CCN(c4ccccc4)CC3)c2c1C | 0.0 | 0.6 | 3.8 | 1.1 | x | x
O=C(CC(NCc1ccccc1)C(=O)O)c1ccc(Br)cc1 (stereo unspecified) | -0.1 | 1.8 | 8.5 | -7.6 | x | x
N#CC1=C(N)OC2=C(C(=O)CCC2)C1c1ccc(F)c(Br)c1 (stereo unspecified) | 0.1 | -0.3 | -133.6 | 6.3 | x | x
COc1ccc(OC)c(CN2CCN(Cc3ccccc3F)CC2)c1 | -0.3 | 1.5 | 77.1* | -6.2 | -4.1 | -1.7
O=C(NN1C(=O)c2ccc(Oc3ccc([N+](=O)[O-])cc3)cc2C1=O)c1ccco1 | 0.4 | -1.2 | 57.5* | -72.9 | 1.0 | 3.9
Cn1c(CN2CCN(C(=O)c3cc(=O)c4ccccc4o3)CC2)nc2ccccc21 | -0.3 | 0.1 | 86.1* | 9.4 | 1.7 | 13.8
CCOC(=O)Cn1cc(C=C2C(=O)N(C)C(=S)N(C)C2=O)c2ccccc21 | 0.0 | 0.4 | -10.6 | -2.2 | x | x
O=C(COC(=O)c1cc([N+](=O)[O-])ccc1NCCO)Nc1ccc(F)cc1 | 0.0 | 1.1 | -38.2 | 10.8 | x | x
Cc1ccc(NS(=O)(=O)c2cccc(C(=O)NNC(=O)NC3CCCCC3)c2)c(C)c1 | -0.1 | 1.7 | 71.0* | -1.3 | 4.0 | 13.1
O=C(N/C(=C\c1cccs1)C(=O)N1CCCC1)c1cccs1 | 0.0 | -0.6 | -1.3 | 3.3 | x | x
O=C(c1ccccc1)N1CCN(CCCc2ccccc2)CC1 | 0.2 | 2.2 | 31.2 | -18.0 | x | x
COCCN(C1CCN(CCc2ccc(Cl)cc2)CC1)S(=O)(=O)c1cccs1 | 0.1 | -0.5 | 63.3* | 9.3 | 0.6 | 7.9
Cc1nn(C)c(C)c1S(=O)(=O)N1CCCC(C(=O)c2ccc(-c3ccccc3)cc2)C1 (stereo unspecified) | 0.7 | 0.9 | 7.9 | -8.6 | x | x
Cc1ccc(-c2noc(C3CCCN(S(=O)(=O)c4ccc(C(C)(C)C)cc4)C3)n2)o1 (stereo unspecified) | -0.1 | -0.7 | 77.2* | 3.8 | 12.5 | 14.8
Cc1ccc(CN2CCN(c3ccccn3)CC2)cc1 | 0.6 | -0.1 | 43.9 | 6.5 | x | x
O=C(NCc1cccnc1)c1nn2c(C(F)(F)F)cc(-c3ccccc3)nc2c1Br | -0.3 | 0.5 | -6.5 | -2.7 | x | x
O=C(Nc1ccc2c(c1)OCO2)c1cnc(NCCN2CCOCC2)s1 | -0.1 | -1.9 | 51.6* | -9.2 | 1.6 | 9.7
CCOC(=O)c1c(-c2ccc(F)cc2)csc1NC(=O)CCN1CCN(CC)CC1 | 0.0 | 0.6 | 70.7* | -17.9 | 4.6 | -1.8
S=C(NCc1ccco1)N1CCN(Cc2ccc3c(c2)OCO3)CC1 | 0.0 | -0.1 | 79.5* | 0.2 | 11.2 | 22.0
COc1cc(OC)c(OC)cc1/C=N/NC(=O)CC1C(=O)NN=C1C (stereo unspecified) | 0.0 | 0.3 | 66.4* | 12.7 | 1.1 | -2.9
CO/N=C(\CSc1ccc(C)cc1)c1sc2ncnn2c1C | 0.2 | -0.8 | -0.7 | 3.7 | x | x
Cc1ccnc(NC(=O)COc2ccc(Cl)c(C)c2)c1 | -0.1 | -1.0 | 4.7 | -31.1 | x | x
CN1CC[C@H](Oc2cc(-c3cn[nH]c3)ccc2NC(=O)OCc2ccccc2)C1 | 1.2 | -1.2 | 53.2* | 9.1 | 57.2* | -4.7 | AlphaScreen DR=>6.48
CNC(=O)/C(C#N)=C\c1cc(C)n(-c2ccc(N3CCOCC3)cc2)c1C | 0.0 | -1.1 | 11.6 | 31.6 | x | x
c1ccc(CNc2cc(-c3ccncc3)nc(-c3ccccn3)n2)cc1 | -0.8 | -0.5 | 2.8 | 7.2 | x | x
SMILES | FBW7 act | GPR151 activ | MITF primary | TEAD-YAP inh | MITF confirm | AlphaScreen intf2 | others
CN(CC(=O)NCc1cccc(F)c1)c1nnc(N2CCCC2=O)s1 | 0.1 | 0.7 | 9.6 | 1.8 | x | x
COc1ccc(CN2CCN(Cc3ccco3)CC2)cc1Br | -0.2 | -0.3 | 72.3* | 1.9 | 12.1 | 15.8
COc1ccc(Nc2cc(N3CCN(c4ccccc4F)CC3)c3noc4c3c2C(=O)c2ccccc2-4)cc1 | -0.1 | 0.2 | 1.2 | -12.3 | x | x
CN(C)C1(CNCC(=O)Nc2ccc(F)cc2)CCCCC1 | -0.1 | -0.2 | 80.2* | 3.0 | -11.2 | -1.9
Cn1cnnc1SCC(=O)NC1=NCCS1 | 0.1 | 0.0 | 15.1 | -8.5 | x | x
Clc1cccc(CN2CCN(CC3CC4C=CC3C4)CC2)c1 (stereo unspecified) | -0.1 | 0.8 | 73.6* | -1.0 | 13.4 | 18.0
